This passage reports Potency and outcome results from PubChem BioAssay (Tox21).

Records with an inconclusive call do not appear. Unmarked numbers belong to inactive results. Activity calls are given as the source filed them. Unless noted, calls follow the shape of the dose curve; as a rule, active = well fitted curve in the direction sought with a large enough effect in the repeat runs; inconclusive = weak or mixed curves; inactive = no such curve, though single readings can be large; an effect the other way counts as inactive or inconclusive.

The nature of assay [1]: qHTS assay to identify small molecule agonists of the vitamin D receptor (VDR) signaling pathway - cell viability counter screen (AID 743224). Also: nearly all actives have a fitted effect of over 50% in size. Also: potency is read from the fitted curve at half-maximal effect. In outline:
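VDR-bla cells were preincubated 4 h at 37C/5% CO2, then exposed to compounds for 16 h. After the 2 h room-temperature bla FRET read, CellTiter-Glo was added to the same wells and luminescence read after 30 min.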
For orientation: qHTS replaces the single test concentration by a dilution series.

The nature of assay [2]: qHTS assay to identify small molecule antagonists of the vitamin D receptor (VDR) signaling pathway - cell viability counter screen (AID 743225). Also: nearly all actives have a fitted effect of over 50% in size. In outline: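 Viability counter screen run in the same wells as the beta-lactamase reporter assay: HEK 293T VDR-UAS-bla cells, 16 h compound exposure at 37C with 3 nM (final) 1-alpha,25-dihydroxyvitamin D3. CellTiter-Glo luminescence, 30 min, room temperature.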

The nature of assay [3]: qHTS assay to identify small molecule agonists of the NFkB signaling pathway (AID 1159509; active = well fitted curve in the direction sought with a large enough effect in the signal ratio in the repeat runs, not every such curve was filed as active; the % refers to the signal ratio; also: series mostly up to about 61 µM). In outline: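 ME-180 NFkB-bla, 2,000 cells/well, overnight plating; cpd pinned in DMSO, 5 h 37 C; B/G FRET substrate 1.5 h RT; ex 405, em 460/530 nm.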
A short description of assay [4]: qHTS assay to identify small molecule agonists of the NFkB signaling pathway - cell viability counter screen (AID 1159515; calls by dose curve; also: series mostly up to about 61 µM; nearly all actives have a fitted effect of over 55% in size). A digest of the protocol: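 NFkB-bla ME-180 cells, 2,000/well, were plated overnight at 37 C, 5% CO2, then exposed to compounds in DMSO for 5 hr. After the bla FRET read, CellTiter-Glo was added to the same wells; luminescence was read after 30 min at room temperature.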

Assay [5] is described as follows: qHTS assay to identify small molecule agonists of the endoplasmic reticulum stress response signaling pathway - cell viability counter screen (AID 1159517; calls by dose curve;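 also: HeLa cells carrying an ER stress response element beta-lactamase reporter; series mostly up to about 61 µM; nearly all actives have a fitted effect of over 50% in size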). A digest of the protocol:
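ESRE-bla HeLa cells, 1,500 per well, seeded overnight then treated with compounds for 5 hr at 37 C. After the beta-lactamase read, viability in the same wells is measured by CellTiter-Glo luminescence after 30 min at room temperature.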

A short description of assay [6]: qHTS assay to identify small molecule antagonists of the retinoid-related orphan receptor gamma (ROR-gamma) signaling pathway - cell viability counter screen (AID 1159520). Also: nearly all actives have a fitted effect of over 50% in size. In outline:
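Tet-on ROR gamma CHO cells were given compounds for 2 hr, then doxycycline hyclate at 1 uM final, and incubated 16 hr at 37 C. Viability was measured as ATP content by CellTiter-Glo luminescence.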

The target of assay [7] is Nuclear receptor ROR-gamma (Homo sapiens) (UniProt P51449). Description: qHTS assay to identify small molecule antagonists of the retinoid-related orphan receptor gamma (ROR-gamma) signaling pathway (AID 1159521). In outline:
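Luminescence readout (ONE-Glo, 30 min RT) after 16 h doxycycline induction; loss of signal scored as antagonism. CHO cells with TET-inducible RORγ and RORE-LUC reporter; compounds added 2 h before 1 uM final doxycycline.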

Assay [8] in a line: qHTS assay to identify small molecule agonists of the AP-1 signaling pathway - cell viability counter screen (AID 1159525; calls by dose curve; also: nearly all actives have a fitted effect of over 55% in size). In outline: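 AP-1-bla ME-180 cells in Opti-MEM with 0.5% dialyzed FBS, compound exposure 5 h at 37 C in 15-point titration. Viability read in the same wells as ATP content by CellTiter-Glo luminescence, normalised to tetra-n-octylammonium bromide and DMSO controls.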

Assay [9] is described as follows: qHTS assay to identify small molecule agonists of the AP-1 signaling pathway (AID 1159526; calls by dose curve).
The target of assay [10] is Retinoic acid receptor RXR-alpha (Homo sapiens) (UniProt P19793). Description: qHTS assay to identify small molecule agonists of the RXR signaling pathway (AID 1159527; calls by dose curve; also: nearly all actives have a fitted effect of over 35% in size). In outline: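 Agonist mode; 9-cis retinoic acid positive control. HEK 293T UAS-bla reporter cells, 2% charcoal-stripped FBS, 16 hr compound exposure at 37 C/5% CO2. LiveBLAzer B/G FRET substrate 2 hr RT; ex 405, em 460/530 nm.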

Assay [11] can be described thus: qHTS assay to identify small molecule agonists of the RXR signaling pathway - cell viability counter screen (AID 1159529). In outline:
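Luminescence from CellTiter-Glo (30 min, RT) measured viability in the same wells as the beta-lactamase reporter readout. Cells: GeneBLAzer RXR-alpha HEK 293T, 2% charcoal-stripped FBS. Compound exposure 16 hr, 37 C.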

A short description of assay [12]: qHTS assay to identify small molecule antagonists of the retinoid acid receptor (RAR) signaling pathway - cell viability counter screen (AID 1159551). Also: nearly all actives have a fitted effect of over 35% in size. In outline: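 C3RL4 cells were seeded overnight at 37 C, then treated with compounds plus 1 uM (final) retinol for 6 h at 37 C. Viability was read as ATP by CellTiter-Glo luminescence after 30 min at room temperature.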

Assay [13] in a line: qHTS assay to identify small molecule antagonists of the retinoic acid receptor (RAR) signaling pathway (AID 1159552; also: nearly all actives have a fitted effect of over 50% in size). A digest of the protocol:
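Luminescence from a RARE luciferase reporter in C3RL4 cells served as read-out. Cells received compounds together with 1 uM final retinol and incubated 6 hr at 37 C before detection reagent was added for 30 min at room temperature.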

A short description of assay [14]: qHTS assay to identify small molecule agonists of the retinoic acid receptor (RAR) signaling pathway (AID 1159553). Also: potency is read from the fitted curve at half-maximal effect. A digest of the protocol:
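C3RL4 cells carrying a RARE luciferase reporter were plated overnight at 37 C, then exposed to compounds in DMSO for 6 hr at 37 C and 5% CO2. Luminescence was read 30 min after luciferase reagent addition at room temperature.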

Sequence of Retinoic acid receptor RXR-alpha (Homo sapiens) (P19793 whole entry, looked up): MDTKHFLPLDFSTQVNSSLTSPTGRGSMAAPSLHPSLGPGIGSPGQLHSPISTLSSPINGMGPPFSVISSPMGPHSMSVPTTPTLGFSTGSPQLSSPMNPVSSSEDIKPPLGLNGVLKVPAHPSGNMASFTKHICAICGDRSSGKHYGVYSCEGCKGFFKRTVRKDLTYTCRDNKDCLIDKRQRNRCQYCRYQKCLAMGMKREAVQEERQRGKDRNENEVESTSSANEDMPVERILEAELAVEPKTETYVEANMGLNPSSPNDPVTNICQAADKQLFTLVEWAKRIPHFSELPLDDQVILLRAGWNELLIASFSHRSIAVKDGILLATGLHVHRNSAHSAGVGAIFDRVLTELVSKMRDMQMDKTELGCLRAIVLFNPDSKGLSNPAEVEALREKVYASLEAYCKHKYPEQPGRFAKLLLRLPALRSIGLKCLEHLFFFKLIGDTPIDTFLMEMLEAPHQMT

With `COc1ccc(C)cc1`, the Potency entry in [1], in assay [2], in assay [4], in [5], in assay [6] and in assay [7] was “inactive” in each case. For the same compound, the Potency result in assay [8], in assay [10], in [11], in assay [12], in [13] and in assay [14] was “inactive” in each case. The compound was called inactive in assay [3] and in assay [9].
As for `CC(C)OC(=O)c1ccccc1C(=O)OC(C)C`, the Potency result in assay [1], in [2], in [4], in assay [5], in assay [6] and in assay [7] was “inactive” in each case. In addition, the Potency entry in [8], in assay [10], in assay [11], in assay [12] and in assay [13] was “inactive” each time. In addition, the call in assay [3] and in [9] was inactive.
As for `COC(=O)CC(C(C)=O)C(=O)OC` (stereo not drawn), the Potency entry in assay [1], in assay [2], in assay [4], in [5], in assay [6] and in [7] was “inactive” each time. The Potency entry in [8], in assay [10], in [11], in [12] and in [13] was “inactive” each time. In addition, the outcome in assay [3] and in assay [9] was inactive.
Take `NC(=O)c1ccccc1[N+](=O)[O-]`: the Potency entry in assay [1], in [2], in [4], in [5], in [6] and in assay [7] was “inactive” throughout. In addition, the Potency result in [8], in [10], in assay [11], in assay [12], in [13] and in [14] was “inactive” throughout. The compound was called inactive in [3] and in assay [9].
On to `CCCCCCCC/C=C/C(=O)O`, for which the Potency result in assay [1], in assay [2], in assay [4], in assay [5], in assay [6] and in assay [7] was “inactive” in each case. The Potency result in assay [8], in [11] and in [12] was “inactive” throughout. Moreover, the result in assay [3] and in assay [9] was inactive.
Turning to `CC(CO)(CO)C(=O)O`, the Potency result in [1], in assay [2], in assay [4], in assay [5], in assay [6] and in assay [7] was “inactive” throughout. Besides, the Potency entry in assay [8], in [10] and in assay [11] was “inactive” in each case. Besides, the result in assay [3] and in assay [9] was inactive.
For the compound `Nc1ccc(N=Nc2ccc(N)cc2)cc1`, the Potency result in [1], in assay [2], in [4], in assay [5], in assay [6] and in assay [7] was “inactive” throughout. For the same compound, the Potency result in [8], in assay [10], in assay [12] and in assay [13] was “inactive” throughout. Moreover, the call in [3] and in [9] was inactive. For the same compound, the Potency in assay [14] is 863 nM (active).
`CCC(=O)OCc1ccc(OC)cc1`: the Potency result in [1], in assay [4], in assay [5], in assay [6], in assay [7] and in [8] was “inactive” each time. Besides, the Potency result in assay [11], in [12], in [13] and in [14] was “inactive” throughout. The call in assay [3] and in [9] was inactive.
As for `COc1ccc(-n2nc(C(F)F)cc2-c2ccc(S(C)=O)cc2)cc1` (stereo not drawn), the Potency entry in [1], in assay [2], in [4], in [5], in assay [6] and in [7] was “inactive” throughout. Besides, the Potency entry in assay [8], in [11], in [12] and in assay [14] was “inactive” throughout. Further, the call in assay [3] and in assay [9] was inactive.
`COc1cc(NCc2ccc3nc(N)nc(N)c3c2C)cc(OC)c1OC`: the Potency in [1] was 150 nM (active). In addition, the compound was classed as inactive in assay [3] and in assay [9]. The Potency entry in assay [4], in assay [5], in assay [6], in [7], in [8] and in assay [12] was “inactive” throughout. The Potency entry in [14] is “inactive”.
